Among all 63,000 compounds or so, about 1,100 (1.7%) were called active. This is one part of a sample in which actives are shown more often than they occur.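 Rule for the calls: active = compounds whose percent cytotoxicity in the single-dose primary screen, scaled between solvent and toxic-drug controls, exceeds 50; inactive = the rest.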 Results with a measured potency or affinity are listed apart.

This test is described as follows: viability loss of HPDE-C7K cells – cell-based, fluorescence, HTS, primary screen (AID 431).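 Note: 0% = DMSO solvent wells and 100% = doxorubicin-treated wells.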 The note with it: HPDE-C7K KRASV12 cells, Alamar Blue viability, 48 h; at 10 µM; active compounds read high.
Regarding `CCOC(=O)C(NC(=O)c1ccccc1)=C1CCCCC1`, the cytotoxicity is -19.2% (inactive).

Regarding `COc1ccc(-c2oc3ncn4nc(Cc5ccccc5)nc4c3c2-c2ccc(OC)cc2)cc1`, the cytotoxicity was 57% (active).

As for `Cc1cc(C)c2nc(SCC(=O)N3CCCCC3)c(C#N)cc2c1`, the cytotoxicity is 2.7% (inactive).

Consider `O=C1c2ccccc2-c2onc3ccc(NCCCn4ccnc4)c1c23`, for which the cytotoxicity was 27.5% (inactive).

As for `Cc1cc(C)cc(NC(=O)c2nnn(Cc3cc(C)ccc3C)c2N)c1`, the cytotoxicity is 54.9% (active).

`Cc1ccc(S(=O)(=O)NC(=O)NC(C)(C)C)cc1`: the cytotoxicity is 12.4% (inactive).

On to `CCCCOC(=O)CSc1nc(N)c(C#N)c(-c2ccc(OC)cc2)c1C#N`, for which the cytotoxicity was -26.1% (inactive).

In the case of `Cc1ccc(Cl)cc1N(CC(=O)NC1CCCCC1)S(C)(=O)=O`, the cytotoxicity is -5.9% (inactive).

With `COc1cc(NS(=O)(=O)c2cc(C)ccc2OC)c(OC)cc1Cl`, the cytotoxicity is 4% (inactive).

Turning to `O=C(Nc1ccc(N2CCOCC2)c(Cl)c1)c1c(F)c(F)c(F)c(F)c1F`, the cytotoxicity is 64.4% (active).

With `CN(C)S(=O)(=O)c1ccc(C(=O)Nc2ccc(Cl)cc2)cc1`, the cytotoxicity is 1.5% (inactive).

As to `FC(F)Oc1cccc2cccnc12`, the cytotoxicity is 3.1% (inactive).

Turning to `N#CC1=C(N)NC(SCC(=O)O)=C(C#N)C12CCCC2`, the cytotoxicity was -1.2% (inactive).

As to `Cc1nnc(SCCn2c(N3CCN(C)CC3)nc3c2c(=O)[nH]c(=O)n3C)s1`, the cytotoxicity was -9.9% (inactive).

For the compound `N=c1n(Cc2ccccc2)c2ccccc2n1CC(O)COc1ccccc1` (stereo not drawn), the cytotoxicity is 53% (active).

With `Fc1ccc(Cn2nnnc2CN2CCN(C3CCCC3)CC2)cc1`, the cytotoxicity is 5.5% (inactive).

In the case of `O=C(Cc1ccc(Cl)c(Cl)c1)OCC(=O)c1ccc[nH]1`, the cytotoxicity was -10.8% (inactive).

Regarding `CCCn1c(NC(=O)c2ccccc2)nc2ccccc21`, the cytotoxicity was -14.1% (inactive).

Take `O=C(CN(C1CCCCC1)S(=O)(=O)c1ccc(Cl)cc1)NCc1cccnc1`: the cytotoxicity was -28.1% (inactive).

Turning to `COCC(C)NC(=O)CCS(=O)(=O)c1nc(-c2ccc(OC)cc2)cc(C(F)(F)F)n1` (stereo not drawn), the cytotoxicity was 52.3% (active).

For `CN1CCc2ccccc2C1C1CCNCC1` (stereo not drawn), the cytotoxicity is 1.4% (inactive).

`CCOc1ccc(Cl)cc1S(=O)(=O)n1nnc2ccccc21`: the cytotoxicity is 4.6% (inactive).

For `O=C(O)CCC(=O)c1ccc2c(c1)OCCO2`, the cytotoxicity is 1.9% (inactive).

For `COc1ccc(CCNC(=O)C2CCN(S(=O)(=O)c3cc(OC)ccc3OC)CC2)cc1`, the cytotoxicity is 2.3% (inactive).

On to `N#C/C(C(=O)N1CCOCC1)=C1\Nc2ccccc2S1`, for which the cytotoxicity was 14.5% (inactive).

As for `COc1ccc(S(=O)(=O)N(CC(=O)O)c2ccccc2)cc1`, the cytotoxicity was 8.5% (inactive).

For the compound `Cc1csc(NC(=O)c2c(O)c3cccc4c3n(c2=O)CCC4)n1`, the cytotoxicity is -16.1% (inactive).

`COc1c(Br)cc(Br)cc1/C=N/n1c(C)nnc1C`: the cytotoxicity was 11.1% (inactive).

For `Cc1oc(-c2ccc(Cl)cc2)nc1CN1CCC(C(=O)N2CCN(c3ccccn3)CC2)CC1`, the cytotoxicity was 8% (inactive).

In the case of `O=C(O)c1cc(C(=O)O)c(-c2ccccc2)c(C(=O)O)c1`, the cytotoxicity is -12.8% (inactive).

`O=C(Nc1ccc(N2CCOCC2)c(Cl)c1)c1ccco1`: the cytotoxicity is -11.5% (inactive).

In the case of `O=C(O)C1C2C=CC3(CN(Cc4ccco4)C(=O)C13)O2` (stereo not drawn), the cytotoxicity was 1.9% (inactive).

With `CCn1c(SCC(=O)Nc2ccccc2OC)nnc1-c1cnccn1`, the cytotoxicity is -28% (inactive).

As to `O=C(Nc1ccccc1)c1ccc(S(=O)(=O)NCC2CCCO2)cc1` (stereo not drawn), the cytotoxicity was -7.8% (inactive).

Consider `Cc1cccc(N(CC(=O)NCc2ccccc2)C(=O)Cn2nnc(-c3ccc(C)o3)n2)c1`, for which the cytotoxicity is -14.9% (inactive).

Turning to `CC1=Nn2c(nnc2-c2n[nH]c3c2CCC3)SC1`, the cytotoxicity is -0.7% (inactive).

Turning to `CN(CC(=O)N1CCc2ccccc21)S(=O)(=O)c1ccc(Cl)cc1`, the cytotoxicity was 1.1% (inactive).

Turning to `COC(=O)C1=C(C)N(c2ccc(F)c(Cl)c2)C(=O)C1`, the cytotoxicity was 0.2% (inactive).

Regarding `CC1(C)CC(=O)C(C=NCC2CCCO2)=C(O)C1` (stereo not drawn), the cytotoxicity is -19.7% (inactive).

Take `C=CCSC1=N/C(=C\c2cc(OC)c3c(c2)OCO3)C(=O)S1`: the cytotoxicity was 16.5% (inactive).

For the compound `Cc1ccc(C)c(Cn2c(=O)n(CCCC(=O)NCc3ccco3)c(=O)c3ccccc32)c1`, the cytotoxicity was 56.3% (active).

For the compound `O=C(Cn1nnc(-c2ccc3c(c2)OCO3)n1)NCc1ccco1`, the cytotoxicity was -12.9% (inactive).

With `O=C(/C=C/N1CCOCC1)c1coc2ccccc12`, the cytotoxicity is -4.5% (inactive).

On to `COc1ccc(C2CC(c3c(O)cc(C)oc3=O)=NCCS2)c(OC)c1` (stereo not drawn), for which the cytotoxicity was 69.2% (active).

Consider `O=S(=O)(Nc1cccc2cccnc12)c1ccc(S(=O)(=O)N2CCCC2)cc1`, for which the cytotoxicity was 70.3% (active).

In the case of `COc1ccc(C2=NOC(Cn3c(Cc4ccc(Cl)cc4)nc4c3c(=O)n(C)c(=O)n4C)C2)cc1` (stereo not drawn), the cytotoxicity is 1.7% (inactive).

For `CCCNC(=O)c1[nH]c(C)c(C(C)=O)c1C`, the cytotoxicity was 7.9% (inactive).

In the case of `O=C(COC(=O)CN1C(=O)c2ccccc2C1=O)Nc1ncc(Cl)cc1Cl`, the cytotoxicity is -11.3% (inactive).

Consider `O=C(CN(Cc1ccco1)C(=O)CNS(=O)(=O)c1ccc(F)cc1)NCc1ccc(F)cc1`, for which the cytotoxicity was 1.2% (inactive).

For the compound `O=C(CCc1ccccc1)Nc1ccc(NC(=O)c2ccco2)cc1`, the cytotoxicity was -8.3% (inactive).

As for `COc1ccc2cc(CN(CCc3ccccc3)Cc3nnnn3Cc3ccco3)c(=O)[nH]c2c1`, the cytotoxicity is 33.5% (inactive).

Take `O=C(CSc1nnc(-c2ccccc2)o1)n1c2c(c3ccccc31)CCCC2`: the cytotoxicity was 69.9% (active).

As to `Cn1c(N)c(C(=O)NCc2ccccc2)sc1=S`, the cytotoxicity is -2% (inactive).

In the case of `CCc1nc(NCC2CCCO2)c2oc3ccccc3c2n1` (stereo not drawn), the cytotoxicity was -29.3% (inactive).

Turning to `COc1ccccc1C(=O)Nc1nnc(-c2ccc(Cl)cc2)o1`, the cytotoxicity was -0.6% (inactive).

Turning to `CC(=O)Nc1ccc(NC2=CC(=O)CC(C)(C)C2)cc1`, the cytotoxicity was -3% (inactive).

With `Cc1ccc2cccc(OCC(=O)NCc3ccco3)c2n1`, the cytotoxicity was -8.8% (inactive).

With `CCCCN(C)S(=O)(=O)c1ccc(C(=O)Nc2nnc(-c3cccs3)o2)cc1`, the cytotoxicity is 32.1% (inactive).

Regarding `N#Cc1c(/N=C/N2CCCC2)oc(-c2ccccc2)c1-c1ccccc1`, the cytotoxicity is 15.9% (inactive).

`CCN(CC)c1ccc2cc(-c3nc4ccccc4n3C)c(=O)oc2c1`: the cytotoxicity is 53.3% (active).

For the compound `c1ccc(-c2oc3ncnc(NCCN4CCOCC4)c3c2-c2ccccc2)cc1`, the cytotoxicity is 42% (inactive).

With `CN(C)c1ccc(-c2nn3c(-c4ccncc4)nnc3s2)cc1`, the cytotoxicity is -7.6% (inactive).

As to `CC(C)Sc1nc(NCc2ccco2)c2c3c(sc2n1)COC(C)(C)C3`, the cytotoxicity was 68.5% (active).

(Values after PubChem BioAssay AID431 (Sanford-Burnham Center for Chemical Genomics, 2006).)
